Reference: the supplement of paper PMC6555819

These sequences were tested on VDR:RXRa (NR concentration 270 nM, RXRa partner concentration 90 nM) (assay: PBM binding z-score (relative to random genomic background probes); higher = stronger binding; sequences stand for … in GC…GCGATTGACAGCGTAGAATGAAGG).
Procedure: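 Protein-binding microarray (Agilent 4x180K custom design, double-stranded 60-nt probes: 5' GC cap, 34-nt variable region, 24-nt constant primer region; full probe sequence given). Purified or IVT nuclear receptor:RXRα heterodimers (3:1 NR:RXRα, mostly 270:90 nM) or homodimers were incubated for 1 h in PBS with 2% milk and no ligand, then detected with Alexa488 antibodies. Fluorescence from o1-orientation probes (~5 replicates averaged) was converted to z-scores against 500 random hg19 background probes. Variable regions are seed direct-repeat (DR0–DR5) sites, all their single-nucleotide variants and half-site ablations.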
With CGAACTACGTCAAAGGACAGTGAAAGGCGACGTA the PBM binding z-score was -0.443. For ATATGCAGGTTAGGGTCATTCAGAAAGTAGGGAA, the PBM binding z-score was 4.26. In the case of CGAACTAGGTCAAAGAACAGTGAAAGGCGACGTA, the PBM binding z-score is reported as 0.943. In the case of CGTCCAAGGTCAAGGTCACTGAAAGAGACTCGAA, the PBM binding z-score is reported as 5.49. Sequence CCTTACGGGTCTAGGTTATAGCACGGGTGGTACG has a PBM binding z-score of -0.339. CCTGGCAGGCCAGGGTCACTCAAGCATTTCGCTT showed a PBM binding z-score of 2.52. CTATGTCGGTTAAGGGGGTCATTCAGTTTGAAAG showed a PBM binding z-score of 6.77. ATATGTTGGTTAGGGTCATTCAGAAAGTAGGGAA was tested, and the PBM binding z-score was 4.37. Work on ATAGAAAGGTCGAAGGTGAGTATACCCACCCGAA yielded a PBM binding z-score of 2.88. Sequence AATACAGGGTGATCGTAGGCCAGAGTACGCACAG has a PBM binding z-score of 0.0765. CAAACTAGGTCAAAGGTCAAAGTTGAGCCAACCA was tested, and the PBM binding z-score was 6.85. Work on CCGAGTAGGTTACGAGGGGGCATTCAATGCGAAT yielded a PBM binding z-score of 4.88. With CTATGTAGGTTAAGGGGGTCATTCATTTTGAAAG the PBM binding z-score was 7.08. TAGCCTAGGTCATTCAGGGGGCAGTATAGAAAGC was tested, and the PBM binding z-score was 4.82. With ATATGTAGGTTACGGTCATTCAGAAAGTAGGGAA the PBM binding z-score was 1.54. In the case of GCTGCAAGGTCAACTGATGGTCAGCTAAAGCTCG, the PBM binding z-score is reported as 4.66. AGTCAAAGTTCACGACGAGGTAACGTAAAGCACG gave a PBM binding z-score of 5.05. GCTGCTAGGTCAACTGATGGTCAGCTAAAGCTCG showed a PBM binding z-score of 1.47. Work on GCTGCTAGGTCGACTGATGGTCAGCTAAAGCTCG yielded a PBM binding z-score of -0.493. Work on CTCGAAAGGTGGTGCTCAGGTGAGTATACCAAAC yielded a PBM binding z-score of -0.508. Sequence TCTTATAGATCAATAGAGGTTAAGAAAGTGCGCT has a PBM binding z-score of 2.03. For CCTGCTAGGTCAAGGGTCAGCTAAAGCAGCTCGC, the PBM binding z-score was 4.17. CCTACTGTGCCATTCAGAGGTCATTGATCATATG gave a PBM binding z-score of 4.25. For TCTAGTAGGTTACGGGGGCATTCAGGGATGAAGA, the PBM binding z-score was 4.39. CTATGTAGGTTAAGGGGTTCATTCAGTTTGAAAG gave a PBM binding z-score of 7.62. With CGTCCAAGGTCAATGCTAGGTCACTGAAAGCATT the PBM binding z-score was 5.55. In the case of ATCGAAACGTCGTGAGGTGAGTATACAGAAAGGC, the PBM binding z-score is reported as -0.25. Work on GCTGCTAGGTCATGTTGGTCAGCTAACGGGTACG yielded a PBM binding z-score of 2.15. CCTACTGGGCCGAGGTCATTGATCAGTCAAAGCA was tested, and the PBM binding z-score was 4.12. For CCTTACGGGTCACTCCAGGTTCTAGCATCGGAGT, the PBM binding z-score was 3.59. For CGAACTAGGCCACCAGGACAGTGAAGAGGTTGGA, the PBM binding z-score was -0.817. For CCTACTGGGCCAAAGGTCATAGATTCCAATGCTC, the PBM binding z-score was 4.17. In the case of ATCGGAAGGTCGAGGTGAGTATAGAGAAAGGGAA, the PBM binding z-score is reported as 1.31. Sequence CTATGTAGGCTAAGGGGGTCATTCAGTTTGAAAG has a PBM binding z-score of 6.41. With CTATGTAGGTTCAGGGGGTCATTCAGTTTGAAAG the PBM binding z-score was 6.91. CAAACTAGGTCAAAGGTCAAAGCCGAGCCAACCA showed a PBM binding z-score of 6.79. Sequence CCGACGGGGGCAAGGTTACCATAACGCACAGCCA has a PBM binding z-score of 3.01. Work on CCTACTGGGCCATTAAGAGGTCATTGATCATATG yielded a PBM binding z-score of 3.95. With CTATGTAGGTTAAGGGGGTCAGTCAGTTTGAAAG the PBM binding z-score was 6.49. In the case of CCGACTGGGGCAAAGGTCACCATACTCAGTACGA, the PBM binding z-score is reported as 4.7.
